This is an account of results in PubChem BioAssay.

Each structure is given as a SMILES string. Calls of active or inactive are those of the source.

A short description of the first assay: probe aCHRDL2 binding to arrayed compounds – biochemical, biotinylated probe, 635/667 nm fluorescence, primary screen (AID 1100). Particulars: small-molecule microarray, higher = more signal.
`Cc1ccc(S[C@]2(C(=O)NCCCN(C)C)CC(=O)N(Cc3cc(C(F)(F)F)cc(C(F)(F)F)c3)[C@@H]2c2ccc(CO)cc2I)cc1` showed a composite z-score of 0.879. Take `CCC[C@@H]1C[C@@]1(CCC)[C@@H](NC(=O)c1ccccc1)c1cccc(Cl)c1`: the composite z-score came to 0.958. In turn, `COc1ccccc1CN1C(=O)c2ccccc2[C@@]2(Cc3ccccc3N(CC(C)C)C2=O)[C@@H]1c1ccc(CO)cc1` gave a composite z-score of 0.124. Consider `Cc1ccc(N2C(=O)c3ccccc3[C@@H](C(=O)NC3CC3)[C@@H]2c2ccc(CO)cc2)nc1`, for which the composite z-score amounted to 0.908.

In the case of `C=C[C@H](CO[Si](CC)(CC)CC)N(Cc1ccc(OC(C)=O)c(OC)c1)S(=O)(=O)c1ccc(Br)cc1`, the composite z-score is 0.471. Regarding `O=C1NC(=O)C2C1C=CC(C(O)c1cc(C(F)(F)F)cc(C(F)(F)F)c1)N2Nc1ccccn1` (centres undefined), the composite z-score is -0.387. Same read-out and setting: in the case of `C[N+](C)(C)CCCC[C@@H]1NC(=O)[C@H]2C[C@@H](C(=O)NCCCCCCNC(=O)CS)[C@@H](c3cccc(OCCO)c3)N2C1=O` it was 0.861; in that of `CC(C)NC(=O)[C@@H]1c2ccccc2C(=O)N(C2Cc3ccccc3C2)[C@H]1c1ccc(CO)cc1`, 0.749. Same read-out and setting: in the case of `C=C(CC1([C@@H](NP(=O)(c2ccccc2)c2ccccc2)[C@H]2C[C@@H]2CCCC)CC1)c1ccccc1` it was 0.994; in that of `CCOC(=O)C[C@H]1[C@H](OC(=O)c2ccc(C(=O)c3ccccc3)cc2)[C@@H](NC(=O)c2ccc3ccccc3n2)c2cc(OCCCO)ccc2N1C(=O)c1ccccc1`, 0.628; in that of `O=C1C[C@@](C(=O)NCCN2CCOCC2)(c2ccc([N+](=O)[O-])cc2)[C@@H](c2ccc(CO)cc2)N1CC12CC3CC(CC(C3)C1)C2`, 0.638.

`CC(C)=CCN[C@H](CO)c1ccccc1` registered a composite z-score of -0.235. The same measure, in the same setting: in the case of `COC(=O)[C@@]1(Cc2ccc(OC)cc2)[C@H]2c3cc(C(=O)N(C)C)n(C)c3C[C@H]2CN1C(=O)c1ccccc1` it was 1.28; in that of `CN1C(=O)C2C=CC(C(O)c3ccc([N+](=O)[O-])cc3)N(N3CCCCC3)C2C1=O` (centres undefined), 0.956; in that of `CC(=O)n1cc(C(O)C2C=CC3C(=O)N(c4ccccc4)C(=O)C3N2Nc2ccc([N+](=O)[O-])cc2)c2ccccc21` (centres undefined), 1.38. Take `O=C(c1ccccc1)N1Cc2ccccc2C[C@@]2(COC(c3ccc(OCCCO)cc3)=N2)C1=O`: the composite z-score came out at 0.657. `O=C(c1ccccc1)N1C(=O)[C@]2(COC(c3ccc(OCCCO)cc3)=N2)Cc2ccccc21` yielded a composite z-score of 0.784.

In turn, `CCCC[C@@H]1C[C@H]1[C@@H](NC(=O)c1ccccc1)c1ccc(C(=O)OC)cc1` registered a composite z-score of 1.18. For `COc1cc2c(cc1O)C(C1CC1)N(Cc1sc3ccccc3c1Cl)CC2` (centres undefined), the composite z-score was determined as 0.652. Compound `O=C1N(Cc2ccccc2)c2ccccc2[C@@H]2OC(c3ccc(OCCCO)cc3)=N[C@]12CCS(=O)(=O)c1ccccc1` yielded a composite z-score of 0.78. In the case of `CO[C@H]1O[C@H](CO)[C@@H](OC(=O)Nc2cccc(F)c2)[C@H](OC(=O)Nc2ccccc2)[C@@H]1OC(=O)Nc1ccccc1`, the composite z-score stood at 0.824. Take `COc1ccc(CCNC(=O)[C@@]2(Sc3ccc(C)cc3)CC(=O)N(C(C)C)[C@@H]2c2ccc(CO)cc2I)cc1`: the composite z-score turned out to be 0.778. `Cc1ccc(S[C@]2(C(=O)NCCCN(C)C)CC(=O)N(Cc3cc(C(F)(F)F)cc(C(F)(F)F)c3)[C@@H]2c2ccc(CO)cc2)cc1`: the composite z-score is 0.495. As to `CC(C)NC(=O)[C@@]1(c2ccc([N+](=O)[O-])cc2)CC(=O)N(C2CCCCC2)[C@@H]1c1ccc(CO)cc1I`, the composite z-score was 0.902.

The nature of another assay: change in splice reporter luminescence, either direction, cell-based, HEK293, spliceosome inhibition project, primary screen (AID 1101).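 Further: HEK293 cells carrying a splicing-competent luciferase reporter gene; test concentration not given here.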 To be noted: HEK293 splicing luciferase reporter, 24 h, higher = more signal, called active from +8 up or from −8 down.
In the case of `COCCOC(=O)N1C(=O)[C@@]2(c3cc(C#CCCO)ccc31)[C@H](C(=O)N1CCCCCCC1)[C@H]1C(=O)O[C@H](c3ccccc3)[C@H](c3ccccc3)N1[C@@H]2c1ccc(OCCO)cc1`, the z-score was 0.713 (inactive). The same measure, in the same setting: in the case of `C=CC[C@@]12N=C(c3ccc(OCCCO)cc3)O[C@@H]1c1ccccc1N(C)C2=O` it was -0.933 (inactive). The same measure, in the same setting: in the case of `O=C1C2C=CC(C(O)Cc3ccccc3)N(n3cnnc3)C2C(=O)N1Cc1ccccc1` (centres undefined) it was -0.195 (inactive).

On to `CCN(CC)c1ccc(N2CC=CC34O[C@@H]5C=CCCOC(=O)C5[C@H]3C(=O)N(CCCCCCO)[C@@H]4C2=O)cc1` (some centres undefined), for which the z-score is -1.98 (inactive). Take `O=C1c2ccccc2[C@](Cc2ccccc2I)(C(=O)NCCN2CCOCC2)[C@H](c2ccc(CO)cc2)N1C1CCCCC1`: the z-score was 0.821 (inactive). The same measure, in the same setting: in the case of `[N-]=[N+]=Nc1ccccc1[C@@H]1OC(c2ccc(OCCCO)cc2)=N[C@]1(CCS(=O)(=O)c1ccccc1)C(N)=O` it was -0.752 (inactive); in that of `CN(C)C(=O)[C@@]1(CCS(=O)(=O)c2ccccc2)COC(c2ccc(OCCCO)cc2)=N1`, -0.824 (inactive); in that of `CC(C)C[C@@H]1NC(=O)[C@@H]2C[C@H](C(=O)O)[C@H](c3cccc(OCCO)c3)N2C1=O`, -0.358 (inactive). Still for that read-out and setting: in the case of `CCOC(=O)C[C@H]1[C@H](OC(=O)c2ccc(-c3ccccc3)cc2)[C@@H](NC(=O)Cc2ccc(OC)cc2)c2cc(OCCCO)ccc2N1C(=O)c1ccccc1` it was 0.122 (inactive). As to `C=C(CCCC)/C(=C/C[C@H](OC(C)=O)c1ccccc1OCCO)c1cc(C(=O)OC)ccc1OC`, the z-score was -0.616 (inactive).

Regarding `C=CCC(OC(C)=O)[C@@H]1[C@@H](N(Cc2ccc(-c3ccccc3)cc2)C(=O)c2cccc3ccccc23)c2cc(OCCCO)ccc2N1C(=O)c1ccc(-c2ccccc2)cc1` (some centres undefined), the z-score was -1.05 (inactive). Same read-out and setting: in the case of `Cc1ccc(S[C@]2(C(=O)NCCCN(C)C)CC(=O)N(Cc3cc(C(F)(F)F)cc(C(F)(F)F)c3)[C@@H]2c2ccc(CO)cc2I)cc1` it was -0.0675 (inactive). As for `CCC[C@@H]1C[C@@]1(CCC)[C@@H](NC(=O)c1ccccc1)c1cccc(Cl)c1`, the z-score is 0.444 (inactive). On the same count and under the same terms, in the case of `COc1ccccc1CN1C(=O)c2ccccc2[C@@]2(Cc3ccccc3N(CC(C)C)C2=O)[C@@H]1c1ccc(CO)cc1` it was -0.686 (inactive); in that of `Cc1ccc(N2C(=O)c3ccccc3[C@@H](C(=O)NC3CC3)[C@@H]2c2ccc(CO)cc2)nc1`, 0.942 (inactive). On the same count and under the same terms, in the case of `C=C[C@H](CO[Si](CC)(CC)CC)N(Cc1ccc(OC(C)=O)c(OC)c1)S(=O)(=O)c1ccc(Br)cc1` it was -0.0534 (inactive); in that of `O=C1NC(=O)C2C1C=CC(C(O)c1cc(C(F)(F)F)cc(C(F)(F)F)c1)N2Nc1ccccn1` (centres undefined), 1.35 (inactive); in that of `C[N+](C)(C)CCCC[C@@H]1NC(=O)[C@H]2C[C@@H](C(=O)NCCCCCCNC(=O)CS)[C@@H](c3cccc(OCCO)c3)N2C1=O`, -0.213 (inactive). Consider `CC(C)NC(=O)[C@@H]1c2ccccc2C(=O)N(C2Cc3ccccc3C2)[C@H]1c1ccc(CO)cc1`, for which the z-score was -0.535 (inactive). As for `C=C(CC1([C@@H](NP(=O)(c2ccccc2)c2ccccc2)[C@H]2C[C@@H]2CCCC)CC1)c1ccccc1`, the z-score was -2.51 (inactive). The same measure, in the same setting: in the case of `CCOC(=O)C[C@H]1[C@H](OC(=O)c2ccc(C(=O)c3ccccc3)cc2)[C@@H](NC(=O)c2ccc3ccccc3n2)c2cc(OCCCO)ccc2N1C(=O)c1ccccc1` it was 0.305 (inactive). In the case of `O=C1C[C@@](C(=O)NCCN2CCOCC2)(c2ccc([N+](=O)[O-])cc2)[C@@H](c2ccc(CO)cc2)N1CC12CC3CC(CC(C3)C1)C2`, the z-score is 2.36 (inactive). In the case of `CC(C)=CCN[C@H](CO)c1ccccc1`, the z-score was -0.795 (inactive). The same measure, in the same setting: in the case of `COC(=O)[C@@]1(Cc2ccc(OC)cc2)[C@H]2c3cc(C(=O)N(C)C)n(C)c3C[C@H]2CN1C(=O)c1ccccc1` it was -1.96 (inactive). Same read-out and setting: in the case of `CN1C(=O)C2C=CC(C(O)c3ccc([N+](=O)[O-])cc3)N(N3CCCCC3)C2C1=O` (centres undefined) it was 0.943 (inactive). The same measure, in the same setting: in the case of `CC(=O)n1cc(C(O)C2C=CC3C(=O)N(c4ccccc4)C(=O)C3N2Nc2ccc([N+](=O)[O-])cc2)c2ccccc21` (centres undefined) it was 0.138 (inactive). For the compound `O=C(c1ccccc1)N1Cc2ccccc2C[C@@]2(COC(c3ccc(OCCCO)cc3)=N2)C1=O`, the z-score is 0.372 (inactive). The same measure, in the same setting: in the case of `O=C(c1ccccc1)N1C(=O)[C@]2(COC(c3ccc(OCCCO)cc3)=N2)Cc2ccccc21` it was 0.00817 (inactive); in that of `CCCC[C@@H]1C[C@H]1[C@@H](NC(=O)c1ccccc1)c1ccc(C(=O)OC)cc1`, -2.47 (inactive); in that of `COc1cc2c(cc1O)C(C1CC1)N(Cc1sc3ccccc3c1Cl)CC2` (centres undefined), -1.57 (inactive). On the same count and under the same terms, in the case of `O=C1N(Cc2ccccc2)c2ccccc2[C@@H]2OC(c3ccc(OCCCO)cc3)=N[C@]12CCS(=O)(=O)c1ccccc1` it was 1.2 (inactive); in that of `CO[C@H]1O[C@H](CO)[C@@H](OC(=O)Nc2cccc(F)c2)[C@H](OC(=O)Nc2ccccc2)[C@@H]1OC(=O)Nc1ccccc1`, -1.24 (inactive); in that of `COc1ccc(CCNC(=O)[C@@]2(Sc3ccc(C)cc3)CC(=O)N(C(C)C)[C@@H]2c2ccc(CO)cc2I)cc1`, -0.658 (inactive). On the same count and under the same terms, in the case of `Cc1ccc(S[C@]2(C(=O)NCCCN(C)C)CC(=O)N(Cc3cc(C(F)(F)F)cc(C(F)(F)F)c3)[C@@H]2c2ccc(CO)cc2)cc1` it was 0.269 (inactive). Turning to `CC(C)NC(=O)[C@@]1(c2ccc([N+](=O)[O-])cc2)CC(=O)N(C2CCCCC2)[C@@H]1c1ccc(CO)cc1I`, the z-score is 0.61 (inactive).
